Inconclusive results are not listed. Active and inactive are the calls of the source. Rule for the calls, unless noted: active = hit-call score of the fitted dose curve at least 0.9, where 1 is the maximum; inconclusive = response in the unintended direction; inactive = score below 0.9.
Columns and labels:
[1] = molecular target: Retinoic acid receptor alpha (Homo sapiens) (UniProt P10276); experiment: ATG_DR5_RAR_CIS: Attagene CIS-FACTORIAL HepG2 Assay for human Retinoic Acid Receptor Alpha (RARE), DR5 submotif (AID 2282934; active = hit-call score of the fitted dose curve at least 0.9, where 1 is the maximum; inactive = score below 0.9); conditions: HepG2 Attagene cis-factorial RARE DR5 reporter, mRNA; actives raise or lower the signal
Procedure, shortened: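 Transfected HepG2 reporter cells are exposed to chemicals for 24 h. Then RNA is extracted and the DR5 element reporter transcript is measured by RT-PCR and capillary electrophoresis, with bidirectional curve fitting relative to DMSO.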

[2] = ATG_PBREM_CIS: Attagene CIS-FACTORIAL HepG2 Assay for human Phenobarbital-responsive Enhancer Module (PBREM) (AID 2282955; active = hit-call score of the fitted dose curve at least 0.9, where 1 is the maximum; inactive = score below 0.9); conditions: HepG2 PBREM cis-reporter, Attagene multiplexed transcription; actives raise or lower the signal
Procedure, shortened: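 Reporter mRNA read by RT-PCR, 6-FAM primer extension, HpaI digestion and capillary electrophoresis. Transfected HepG2 cells, 24 h compound exposure. Gain or loss of signal fitted bidirectionally relative to DMSO baseline.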

[3] = ATG_VDRE_CIS: Attagene CIS-FACTORIAL HepG2 Assay for human Vitamin D Receptor Element (VDRE) (AID 2282968; active = hit-call score of the fitted dose curve at least 0.9, where 1 is the maximum; inactive = score below 0.9); conditions: HepG2 VDRE cis-reporter transcription, actives raise or lower the signal
Procedure, shortened: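 Steps: transfect HepG2 with multiple reporter transcription units; dose chemicals 24 h; isolate RNA; RT-PCR; label with 6-FAM primer extension; HpaI digest; capillary electrophoresis. Curves fitted both directions against DMSO.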

[4] = molecular target: Nuclear receptor subfamily 1 group I member 3 (Homo sapiens) (UniProt Q14994); experiment: ATG_CAR_TRANS: Attagene TRANS-FACTORIAL HepG2 Assay for human Constitutive Androstane Receptor (CAR) (AID 2282969); conditions: HepG2 Attagene TRANS-FACTORIAL CAR reporter;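 note: activators raise reporter mRNA above DMSO so AC50 marks induction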
Procedure, shortened: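 Steps: transient transfection of HepG2 with multiple GAL4-UAS reporter units; 24 h compound incubation; RNA isolation, RT-PCR, 6-FAM primer extension, HpaI digest; capillary electrophoresis. Gain-of-signal relative to DMSO negative control.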

[5] = molecular target: Estrogen-related receptor gamma (Homo sapiens) (UniProt P62508); experiment: ATG_ERRg_TRANS: Attagene TRANS-FACTORIAL HepG2 Assay for human Estrogen-Related Receptor gamma (ERRg) (AID 2282977); conditions: HepG2 Attagene TRANS reporter, ERRg transactivation;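 note: hits increase reporter signal over DMSO so potencies reflect activators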
Procedure, shortened: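 Exogenous NR-Gal4 chimera activity measured as reporter transcript induction after 24 h in transiently transfected HepG2 cells. RNA reverse-transcribed, PCR-amplified, 6-FAM-labelled and resolved by capillary electrophoresis; increase over DMSO baseline.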

[6] = molecular target: Oxysterols receptor LXR-alpha (Homo sapiens) (UniProt Q13133); experiment: ATG_LXRa_TRANS: Attagene TRANS-FACTORIAL HepG2 Assay for human Liver X Receptor alpha (LXRa) (AID 2282980); conditions: HepG2 Attagene TRANS reporter, LXRa transactivation
Procedure, shortened: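 HepG2 cells transiently transfected with GAL4-UAS reporter units for chimeric NR-Gal4 proteins, exposed to chemicals for 24 h. Reporter mRNA quantified by RT-PCR and capillary electrophoresis; gain of signal fitted relative to DMSO.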

[7] = molecular target: Oxysterols receptor LXR-beta (Homo sapiens) (UniProt P55055); experiment: ATG_LXRb_TRANS: Attagene TRANS-FACTORIAL HepG2 Assay for human Liver X Receptor beta (LXRb) (AID 2282981); conditions: HepG2 Attagene TRANS GAL4-LXRb reporter, mRNA
Procedure, shortened: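 Measures induction of a Gal4-driven reporter transcript in HepG2 cells expressing an exogenous LXRb-Gal4 fusion. Cells are exposed to compound for 24 h before RNA isolation and RT-PCR with capillary electrophoresis detection.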

[8] = ATG_M_06_TRANS: Attagene TRANS-FACTORIAL HepG2 Assay for M06 Transcription Factor (Internal Marker) (AID 2282983); conditions: HepG2 Attagene TRANS M06 internal marker reporter
Procedure, shortened: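 mRNA levels of a reporter transcript, quantified as FAM fluorescence on capillary electrophoresis, served as readout. HepG2 cells expressing exogenous GAL4-chimera reporter constructs were exposed for 24 h. Gain of signal over DMSO was evaluated.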

[9] = molecular target: human Peroxisome Proliferator-activated Receptor alpha (PPARa), PPARA (gene 5465) (UniProt Q07869); experiment: ATG_PPARa_TRANS: Attagene TRANS-FACTORIAL HepG2 Assay for human Peroxisome Proliferator-activated Receptor alpha (PPARa) (AID 2283001);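 for AC50: potency for gain of reporter signal over DMSO so agonist or activator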
Procedure, shortened: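 Cells (HepG2) are transfected with multiple reporter transcription units, exposed to chemical for 24 h, then total RNA is reverse-transcribed and amplified. Labelled products are quantified by capillary electrophoresis; induction is referenced to DMSO.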

[10] = TOX21_p53_BLA_p3_viability: Viability Assessment in the Tox21 HCT-116 p53 Agonism Beta-lactamase Assay, Phase 3 (AID 2283593);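 note: cells exposed to compound for 16 h before reading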
Procedure, shortened: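 HCT-116 cells (4000/well) rested 5 h at 37C, then got DMSO compounds by pin tool (217-fold dilution) for 16 h at 37C, 5% CO2. After the bla read, CellTiter-Glo was added and luminescence read at 30 min, room temperature.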

[11] = ATG_GRE_CIS: Attagene CIS-FACTORIAL HepG2 Assay for human Glucocorticoid Response Elements (GRE) (AID 2282947; active = hit-call score of the fitted dose curve at least 0.9, where 1 is the maximum; inactive = score below 0.9); conditions: HepG2 GRE cis-reporter, Attagene multiplex mRNA; actives raise or lower the signal
Procedure, shortened: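 Cells (HepG2) bearing transfected cis-promoter reporter transcription units were treated with chemical for 24 hours. Reporter mRNA was measured via RT-PCR with capillary electrophoresis, and activity was fitted in both directions relative to DMSO.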

[12] = molecular target: Glucocorticoid receptor (Homo sapiens) (UniProt P04150); experiment: ATG_GR_TRANS: Attagene TRANS-FACTORIAL HepG2 Assay for human Glucocorticoid Receptor (GR) (AID 2282978); conditions: HepG2 Attagene TRANS GR reporter, mRNA transcription;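 note: activators score as hits since higher reporter transcript over DMSO is fitted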
Procedure, shortened: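 Transient MRTU transfection of HepG2 (GAL4-UAS reporters, exogenous NR-GAL4 chimeras), 24 h dosing. Readout: reporter transcript via RT-PCR + capillary electrophoresis fluorescence. Positive direction vs DMSO baseline.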

[13] = CCTE_Harrill_HTTr_Viability_MCF7: CCTE's 6-hour Cell Viability Assessment for the High-Throughput Transcriptomics (HTTr) Platform, in MCF-7 cells cultured in DMEM + 10% fetal bovine serum, Harrill Lab (AID 2284010; active = hit-call score of the fitted dose curve at least 0.9, where 1 is the maximum; inactive = score below 0.9)
Procedure, shortened: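 Propidium iodide exclusion, imaged by high-content analysis, gauged viability after a six-hour exposure across eight concentrations. Cells were MCF-7 grown in DMEM with 10% fetal bovine serum; fits run in both directions against DMSO.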

[14] = CCTE_Harrill_HTTr_Apoptosis_MCF7: CCTE's 6-hour Apoptosis Assessment for the High-Throughput Transcriptomics (HTTr) Platform, in MCF-7 cells cultured in DMEM + 10% fetal bovine serum, Harrill Lab (AID 2284011; active = hit-call score of the fitted dose curve at least 0.9, where 1 is the maximum; inactive = score below 0.9)
Procedure, shortened: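 MCF-7 cells in DMEM + 10% FBS exposed 6 h to chemicals over an eight-point dilution series. Caspase-3/7 activation imaged by high-content CellEvent Green staining; fitted bidirectionally versus DMSO.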

[15] = ATG_PPRE_CIS: Attagene CIS-FACTORIAL HepG2 Assay for human Peroxisome Proliferator-activated Response Element (PPRE) (AID 2282958; active = hit-call score of the fitted dose curve at least 0.9, where 1 is the maximum; inactive = score below 0.9); conditions: HepG2 PPRE cis-element reporter, Attagene transcription factor profiling; actives raise or lower the signal
Procedure, shortened: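 Read-out: fluorescent reporter mRNA fragments resolved by capillary electrophoresis after RT-PCR. HepG2 cells carried transiently transfected PPRE-driven cis reporter constructs and were dosed for 24 h; gain or loss of signal fitted relative to DMSO.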

[16] = molecular target: human Peroxisome Proliferator-activated Receptor delta (PPARd), PPARD (gene 5467) (UniProt Q03181); experiment: ATG_PPARd_TRANS: Attagene TRANS-FACTORIAL HepG2 Assay for human Peroxisome Proliferator-activated Receptor delta (PPARd) (AID 2283002)
Procedure, shortened: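 Measured quantity: GAL4-UAS reporter transcript induction in HepG2 after 24 h chemical dosing, with NR-Gal4 chimeras supplied by transient transfection. Detection by RT-PCR and capillary electrophoresis; upward fit against DMSO.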

[17] = molecular target: human RAR-related Orphan Receptor beta (RORb), RORB (gene 6096) (UniProt Q92753); experiment: ATG_RORb_TRANS: Attagene TRANS-FACTORIAL HepG2 Assay for human RAR-related Orphan Receptor beta (RORb) (AID 2283010)
Procedure, shortened: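 Read-out is reporter mRNA induction, quantified by RT-PCR with fluorescent capillary electrophoresis, 24 h post-dose in transiently transfected HepG2 expressing exogenous NR-Gal4 chimera. Activity fitted upward versus DMSO.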

[18] = molecular target: human Vitamin D Receptor (VDR), VDR (gene 7421) (UniProt P11473); experiment: ATG_VDR_TRANS: Attagene TRANS-FACTORIAL HepG2 Assay for human Vitamin D Receptor (VDR) (AID 2283022)
Procedure, shortened: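 HepG2 cells were transiently transfected with GAL4-UAS reporter units and a chimeric VDR-Gal4 construct, then dosed for 24 hours. Reporter mRNA was quantified by RT-PCR, fluorescent labeling, HpaI digestion and capillary electrophoresis; gain of signal analysed vs DMSO.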

[19] = ATG_M_19_TRANS: Attagene TRANS-FACTORIAL HepG2 Assay for M19 Transcription Factor (Internal Marker) (AID 2282974); conditions: HepG2 Attagene TRANS-FACTORIAL M19 internal marker reporter
Procedure, shortened: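 24 h chemical exposure of transiently transfected HepG2 (MRTU library). RNA → oligo(dT) RT → PCR → 6-FAM labelling → HpaI cut → CE fluorescence. Positive-direction fit vs DMSO baseline; background internal-marker readout.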

[20] = ACEA_ER_AUC_viability: ACEA Biosciences xCELLigence Real-Time Cell Analysis on Estrogen Receptor Agonism for Viability (AID 2283782);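 note: hit means loss of impedance signal meaning reduced cell growth or viability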
Procedure, shortened: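 Continuous-exposure impedance cell analysis uses T-47D cells in charcoal-stripped serum, eight 1:4 dilutions topping at 100 uM final, biological duplicate. Area under the growth curve at 80 h is fitted against DMSO baseline.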

Measured: AC50

Chain of Oxysterols receptor LXR-alpha (Homo sapiens) (Q13133 whole entry, looked up, the tested form may be a part): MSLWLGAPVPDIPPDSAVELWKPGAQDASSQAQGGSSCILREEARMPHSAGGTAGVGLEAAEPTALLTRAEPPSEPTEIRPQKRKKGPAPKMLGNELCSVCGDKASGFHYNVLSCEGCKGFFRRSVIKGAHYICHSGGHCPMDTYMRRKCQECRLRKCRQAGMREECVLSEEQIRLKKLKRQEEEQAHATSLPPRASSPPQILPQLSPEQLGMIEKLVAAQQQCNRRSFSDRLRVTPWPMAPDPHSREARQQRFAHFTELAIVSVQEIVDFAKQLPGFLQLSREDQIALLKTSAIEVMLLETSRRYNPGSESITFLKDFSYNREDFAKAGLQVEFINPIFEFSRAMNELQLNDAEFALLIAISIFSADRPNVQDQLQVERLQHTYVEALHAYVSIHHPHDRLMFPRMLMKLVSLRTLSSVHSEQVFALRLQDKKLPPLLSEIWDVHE
Chain of human RAR-related Orphan Receptor beta (RORb), RORB (gene 6096) (Q92753 whole entry, looked up, the tested form may be a part): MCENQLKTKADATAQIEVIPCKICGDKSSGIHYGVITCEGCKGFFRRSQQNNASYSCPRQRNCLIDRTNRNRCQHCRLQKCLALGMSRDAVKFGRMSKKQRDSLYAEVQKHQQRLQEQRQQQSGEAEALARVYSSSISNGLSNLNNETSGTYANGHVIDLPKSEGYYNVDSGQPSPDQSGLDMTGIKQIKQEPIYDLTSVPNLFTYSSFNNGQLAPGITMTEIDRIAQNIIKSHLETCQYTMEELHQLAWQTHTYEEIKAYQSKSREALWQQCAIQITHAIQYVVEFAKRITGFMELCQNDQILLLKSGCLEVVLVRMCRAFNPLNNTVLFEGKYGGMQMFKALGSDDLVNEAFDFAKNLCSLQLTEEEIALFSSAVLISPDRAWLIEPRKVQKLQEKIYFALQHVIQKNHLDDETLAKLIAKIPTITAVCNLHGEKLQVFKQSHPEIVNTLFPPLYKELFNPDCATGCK
Chain of Retinoic acid receptor alpha (Homo sapiens) (P10276 whole entry, looked up): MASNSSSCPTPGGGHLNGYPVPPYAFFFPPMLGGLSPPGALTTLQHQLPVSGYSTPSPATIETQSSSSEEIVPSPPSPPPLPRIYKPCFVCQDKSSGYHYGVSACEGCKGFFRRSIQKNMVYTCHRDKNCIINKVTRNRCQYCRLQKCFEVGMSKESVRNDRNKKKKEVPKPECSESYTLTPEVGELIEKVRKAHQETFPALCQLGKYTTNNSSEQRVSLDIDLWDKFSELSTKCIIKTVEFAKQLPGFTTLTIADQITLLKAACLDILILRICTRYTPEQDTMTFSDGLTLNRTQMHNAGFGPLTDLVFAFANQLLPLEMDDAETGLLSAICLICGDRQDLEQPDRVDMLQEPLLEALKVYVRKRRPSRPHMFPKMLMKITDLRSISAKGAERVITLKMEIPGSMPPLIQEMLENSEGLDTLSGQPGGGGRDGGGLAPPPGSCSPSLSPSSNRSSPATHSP
Chain of Oxysterols receptor LXR-beta (Homo sapiens) (P55055 whole entry, looked up, the tested form may be a part): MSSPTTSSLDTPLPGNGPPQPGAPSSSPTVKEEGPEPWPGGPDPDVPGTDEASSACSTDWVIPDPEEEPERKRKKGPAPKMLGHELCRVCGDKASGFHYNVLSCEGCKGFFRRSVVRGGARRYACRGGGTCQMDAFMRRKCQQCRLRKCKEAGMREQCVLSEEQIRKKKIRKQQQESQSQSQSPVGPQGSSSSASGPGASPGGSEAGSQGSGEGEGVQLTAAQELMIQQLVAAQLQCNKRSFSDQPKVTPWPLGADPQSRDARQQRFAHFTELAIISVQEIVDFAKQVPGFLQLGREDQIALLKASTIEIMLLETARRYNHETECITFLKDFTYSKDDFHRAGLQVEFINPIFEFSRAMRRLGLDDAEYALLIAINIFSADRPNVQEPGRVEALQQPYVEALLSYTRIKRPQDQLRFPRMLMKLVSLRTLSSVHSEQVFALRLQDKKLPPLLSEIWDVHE
Chain of human Peroxisome Proliferator-activated Receptor delta (PPARd), PPARD (gene 5467) (Q03181 whole entry, looked up, the tested form may be a part): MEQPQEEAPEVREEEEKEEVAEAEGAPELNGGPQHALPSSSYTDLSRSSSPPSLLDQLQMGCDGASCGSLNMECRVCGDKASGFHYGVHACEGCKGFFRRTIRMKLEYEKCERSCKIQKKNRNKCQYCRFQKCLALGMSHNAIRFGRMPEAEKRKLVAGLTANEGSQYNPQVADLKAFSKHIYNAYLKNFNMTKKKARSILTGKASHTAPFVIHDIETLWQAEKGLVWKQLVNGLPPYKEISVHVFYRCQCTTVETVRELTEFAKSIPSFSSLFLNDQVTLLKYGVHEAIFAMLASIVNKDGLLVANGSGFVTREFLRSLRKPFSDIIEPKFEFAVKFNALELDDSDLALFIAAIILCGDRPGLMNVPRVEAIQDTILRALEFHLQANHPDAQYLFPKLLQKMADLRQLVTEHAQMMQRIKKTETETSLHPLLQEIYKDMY
Chain of human Vitamin D Receptor (VDR), VDR (gene 7421) (P11473 whole entry, looked up, the tested form may be a part): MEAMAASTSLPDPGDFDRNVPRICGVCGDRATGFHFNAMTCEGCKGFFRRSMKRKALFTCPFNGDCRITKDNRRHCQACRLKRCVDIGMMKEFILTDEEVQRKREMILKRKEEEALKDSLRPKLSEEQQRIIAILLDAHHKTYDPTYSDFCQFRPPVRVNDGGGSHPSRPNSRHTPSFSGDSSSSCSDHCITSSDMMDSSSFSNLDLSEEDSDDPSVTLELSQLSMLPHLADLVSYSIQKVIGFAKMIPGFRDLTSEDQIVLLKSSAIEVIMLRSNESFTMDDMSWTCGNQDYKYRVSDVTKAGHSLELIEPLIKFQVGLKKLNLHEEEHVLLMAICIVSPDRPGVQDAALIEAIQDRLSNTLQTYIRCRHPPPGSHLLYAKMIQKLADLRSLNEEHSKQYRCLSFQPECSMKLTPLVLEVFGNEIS
Chain of human Peroxisome Proliferator-activated Receptor alpha (PPARa), PPARA (gene 5465) (Q07869 whole entry, looked up): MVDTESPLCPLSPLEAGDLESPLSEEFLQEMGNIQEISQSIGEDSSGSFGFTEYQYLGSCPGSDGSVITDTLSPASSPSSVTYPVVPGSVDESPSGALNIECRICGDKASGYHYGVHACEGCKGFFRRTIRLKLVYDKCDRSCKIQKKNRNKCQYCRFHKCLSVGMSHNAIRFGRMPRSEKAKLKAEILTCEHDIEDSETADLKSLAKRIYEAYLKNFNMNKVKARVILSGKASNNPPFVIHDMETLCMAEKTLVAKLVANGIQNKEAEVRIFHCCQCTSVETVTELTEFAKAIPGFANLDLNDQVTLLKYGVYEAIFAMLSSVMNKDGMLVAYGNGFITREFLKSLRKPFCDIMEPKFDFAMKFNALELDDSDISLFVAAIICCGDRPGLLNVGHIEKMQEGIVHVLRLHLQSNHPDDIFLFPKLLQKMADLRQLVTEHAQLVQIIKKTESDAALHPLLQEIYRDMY
Chain of Nuclear receptor subfamily 1 group I member 3 (Homo sapiens) (Q14994 whole entry, looked up, the tested form may be a part): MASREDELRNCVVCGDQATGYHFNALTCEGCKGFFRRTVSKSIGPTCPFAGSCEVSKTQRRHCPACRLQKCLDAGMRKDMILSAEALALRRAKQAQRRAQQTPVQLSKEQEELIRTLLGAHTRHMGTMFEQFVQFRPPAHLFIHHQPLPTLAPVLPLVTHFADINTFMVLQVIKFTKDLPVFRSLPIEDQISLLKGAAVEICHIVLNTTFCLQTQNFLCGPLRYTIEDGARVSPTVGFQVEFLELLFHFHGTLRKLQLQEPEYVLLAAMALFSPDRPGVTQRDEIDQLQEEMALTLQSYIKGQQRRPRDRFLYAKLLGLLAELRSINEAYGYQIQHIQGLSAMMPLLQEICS
Chain of Glucocorticoid receptor (Homo sapiens) (P04150 whole entry, looked up, the tested form may be a part): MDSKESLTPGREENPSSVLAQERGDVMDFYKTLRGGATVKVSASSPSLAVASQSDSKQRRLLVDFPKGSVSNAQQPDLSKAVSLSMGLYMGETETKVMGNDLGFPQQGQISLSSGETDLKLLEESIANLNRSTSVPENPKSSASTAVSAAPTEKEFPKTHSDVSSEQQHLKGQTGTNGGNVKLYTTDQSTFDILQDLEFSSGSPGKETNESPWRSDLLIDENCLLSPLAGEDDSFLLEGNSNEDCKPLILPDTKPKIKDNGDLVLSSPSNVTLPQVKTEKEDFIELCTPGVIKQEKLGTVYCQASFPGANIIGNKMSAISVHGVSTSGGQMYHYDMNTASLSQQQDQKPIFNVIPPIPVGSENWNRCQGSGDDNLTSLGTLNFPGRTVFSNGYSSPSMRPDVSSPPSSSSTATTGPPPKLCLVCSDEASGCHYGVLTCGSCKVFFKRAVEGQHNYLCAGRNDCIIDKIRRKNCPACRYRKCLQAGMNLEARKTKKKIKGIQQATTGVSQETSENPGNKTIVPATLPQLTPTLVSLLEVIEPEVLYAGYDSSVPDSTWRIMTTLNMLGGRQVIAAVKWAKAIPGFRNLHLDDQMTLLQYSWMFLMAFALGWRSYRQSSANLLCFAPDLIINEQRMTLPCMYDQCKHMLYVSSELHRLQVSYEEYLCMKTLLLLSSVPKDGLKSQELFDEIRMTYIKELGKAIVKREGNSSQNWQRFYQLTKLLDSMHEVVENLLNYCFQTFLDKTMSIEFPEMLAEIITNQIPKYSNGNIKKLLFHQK
Chain of Estrogen-related receptor gamma (Homo sapiens) (P62508 whole entry, looked up, the tested form may be a part): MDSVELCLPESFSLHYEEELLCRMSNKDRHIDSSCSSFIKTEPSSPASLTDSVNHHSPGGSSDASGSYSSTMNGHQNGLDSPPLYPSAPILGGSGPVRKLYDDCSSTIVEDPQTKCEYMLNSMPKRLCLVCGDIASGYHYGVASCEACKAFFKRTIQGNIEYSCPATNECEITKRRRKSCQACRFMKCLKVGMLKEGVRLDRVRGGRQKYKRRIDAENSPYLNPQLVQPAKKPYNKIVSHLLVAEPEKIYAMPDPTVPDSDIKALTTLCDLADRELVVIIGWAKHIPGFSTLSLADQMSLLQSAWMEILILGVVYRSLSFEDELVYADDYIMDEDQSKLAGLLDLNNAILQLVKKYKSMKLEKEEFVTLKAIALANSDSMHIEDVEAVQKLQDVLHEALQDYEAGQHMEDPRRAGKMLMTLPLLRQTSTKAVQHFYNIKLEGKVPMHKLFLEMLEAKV

CN1CCCC1
inactive: [1] | [2] | [3] | [4] | [5] | [6] | [7] | [8] | [9] | [10]

CN(C)CCCN1c2ccccc2CCc2ccc(Cl)cc21
inactive: [11] | [5] | [12] | [8] | [9]
active: [3] 10.4 µM | [13] 66.7 µM | [14] 45.5 µM

CO[Si](CCCNCCN)(OC)OC
inactive: [1] | [15] | [3] | [7] | [8] | [9] | [16] | [17] | [18]

CC=CC(=O)O
inactive: [1] | [11] | [3] | [19] | [5] | [12] | [8] | [20]

O=C(CC(C(=O)OC1CCCCC1)S(=O)(=O)O)OC1CCCCC1 (centres undefined)
inactive: [1] | [11] | [15] | [4] | [19] | [5] | [6] | [8] | [10]
active: [9] 35.1 µM

CC/C=C\CC/C=C/C(OCC)OCC
inactive: [1] | [11] | [2] | [4] | [7] | [8] | [9] | [16] | [17]
active: [20] 82.5 µM

CCCCCCCCCCCCCC
inactive: [2] | [3] | [4] | [19] | [6] | [18] | [13] | [14]

Cc1cc(-n2nc3ccc(Cl)cc3n2)c(O)c(C(C)(C)C)c1
inactive: [1] | [11] | [2] | [4] | [5] | [12] | [8] | [16] | [10]

Nc1nnc(-c2ccc([N+](=O)[O-])o2)o1
inactive: [1] | [11] | [15] | [19] | [7] | [9] | [16] | [10]

CC/C=C\CC1=C(C)CCC1=O
inactive: [4] | [19] | [5] | [6] | [7] | [9] | [18] | [10]

CC1=C(CC=O)C(C)(C)CCC1
inactive: [3] | [6] | [7] | [17] | [18]
active: [20] 64.2 µM

C=CC(C)(CCC=C(C)C)OC(=O)c1ccccc1 (centres undefined)
active: [20] 72.6 µM
inactive: [1] | [11] | [12] | [9] | [10]

CC[N+](CC)(CC(=O)Nc1c(C)cccc1C)Cc1ccccc1
inactive: [19] | [6] | [9] | [17]

CC(=O)CCc1ccccc1
inactive: [1] | [19] | [7] | [9] | [17] | [18] | [10]

O=[N+]([O-])c1ccc2nc[nH]c2c1
inactive: [2] | [15] | [19] | [6] | [17] | [20] | [13] | [14]

From PubChem BioAssay (EPA / NIEHS)
